Laboratory results: PubChem BioAssay AID1159580 (chemical genetic matrix, 2015)
In all, about 5,500 compounds went through this assay and about 2,000 (36%) were called active. Not shown: some 18% with an inconclusive outcome. No stated cut-off is given here; in the data, active means normalized growth mostly below about 0.91 (no sharp cut-off); inconclusive means no clear call, values can overlap the other calls; inactive means mostly above about 0.92. Some of the results follow.

Assay: chemical genetic growth profiling, strain panel (AID 1159580);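 further: tested at 20 µM; growth read once vehicle control cultures reached saturation at 30 °C; 1 = growth at the plate median or of vehicle wells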
Conditions: growth OD
[1] = S. cerevisiae deletion strains, locus YGR078C, strain PAC10, stronger effect = lower value
[2] = S. cerevisiae deletion strains, locus YJR075W, strain HOC1, stronger effect = lower value
[3] = S. cerevisiae deletion strains, locus YMR307W, strain GAS1, stronger effect = lower value
[4] = S. cerevisiae deletion strains, locus YNL153C, strain GIM3, stronger effect = lower value
[5] = S. cerevisiae deletion strains, locus YNL322C, strain KRE1, stronger effect = lower value
[6] = S. cerevisiae deletion strains, locus YPL241C, strain CIN2, stronger effect = lower value

Measured: normalized growth

CC(C)(Sc1ccc(CCN(CCCCC2CCCCC2)C(=O)NC2CCCCC2)cc1)C(=O)O
inactive: S. cerevisiae deletion strains, locus YAL040C, strain CLN3, stronger effect = lower value 1.06 | S. cerevisiae deletion strains, locus YCL061C, strain MRC1 (second series), stronger effect = lower value 0.994 | S. cerevisiae deletion strains, locus YDR363W, strain ESC2, stronger effect = lower value 1.01 | S. cerevisiae deletion strains, locus YER002W, strain NOP16, stronger effect = lower value 1.01 | [1] 1.03 | [2] 1.01 | [3] 0.994 | [4] 0.986 | S. cerevisiae deletion strains, locus YNL175C, strain NOP13, stronger effect = lower value 1.01 | S. cerevisiae deletion strains, locus YNL197C, strain WHI3, stronger effect = lower value 1.02 | S. cerevisiae deletion strains, locus YNL224C, strain SQS1, stronger effect = lower value 1 | [5] 0.994 | S. cerevisiae deletion strains, locus YOR083W, strain WHI5 (second series), stronger effect = lower value 0.98 | [6] 1

CC(C)(C)S(=O)(=O)/C(C#N)=C/c1ccc(F)cc1F
inactive: S. cerevisiae deletion strains, locus YAL013W, strain DEP1, stronger effect = lower value 0.995 | S. cerevisiae deletion strains, locus YBR229C, strain ROT2, stronger effect = lower value 0.999 | S. cerevisiae deletion strains, locus YDL101C, strain DUN1, stronger effect = lower value 1 | S. cerevisiae deletion strains, locus YDL134C, strain PPH21, stronger effect = lower value 1.01 | S. cerevisiae deletion strains, locus YDR150W, strain NUM1, stronger effect = lower value 0.947 | S. cerevisiae deletion strains, locus YEL061C, strain CIN8, stronger effect = lower value 1.02 | [1] 0.999 | S. cerevisiae deletion strains, locus YHR030C, strain SLT2, stronger effect = lower value 1.08 | S. cerevisiae deletion strains, locus YHR087W, strain rtc3, stronger effect = lower value 1.01 | S. cerevisiae deletion strains, locus YJL187C, strain SWE1, stronger effect = lower value 1 | S. cerevisiae deletion strains, locus YJR043C, strain POL32, stronger effect = lower value 1.01 | [2] 0.987 | S. cerevisiae deletion strains, locus YKL190W, strain CNB1, stronger effect = lower value 1.02 | S. cerevisiae deletion strains, locus YLR039C, strain RIC1, stronger effect = lower value 0.962 | S. cerevisiae deletion strains, locus YLR058C, strain SHM2 (second series), stronger effect = lower value 0.987 | S. cerevisiae deletion strains, locus YLR085C, strain ARP6, stronger effect = lower value 1.06 | S. cerevisiae deletion strains, locus YLR262C, strain YPT6, stronger effect = lower value 0.954 | S. cerevisiae deletion strains, locus YML094W, strain GIM5, stronger effect = lower value 1.03 | S. cerevisiae deletion strains, locus YMR219W, strain ESC1, stronger effect = lower value 0.989 | S. cerevisiae deletion strains, locus YMR263W, strain SAP30, stronger effect = lower value 0.977 | [3] 1.01 | S. cerevisiae deletion strains, locus YNL128W, strain TEP1, stronger effect = lower value 1.01 | [4] 1.01 | S. cerevisiae deletion strains, locus YNL298W, strain CLA4 (second series), stronger effect = lower value 1.03 | [5] 0.994 | S. cerevisiae deletion strains, locus YNR030W, strain Alg12, stronger effect = lower value 1.01 | S. cerevisiae deletion strains, locus YPL055C, strain LGE1, stronger effect = lower value 0.919 | [6] 1.03 | S. cerevisiae deletion strains, locus YPR135W, strain CTF4, stronger effect = lower value 1.05 | S. cerevisiae strains, strain wild type, stronger effect = lower value 1.03
